According to PubChem BioAssay AID597 (National Center for Advancing Translational Sciences (NCATS), 2007):
Out of some 68,000 compounds screened, about 60 (0.09%) were called active. Calls come from the whole dose curve; as a rule, active = well fitted curve in the direction sought with a large enough effect; inconclusive = small, poorly fitted or top-dose-only effect; inactive = flat fitted curve, though single readings scatter. The list is a sample of the results. Where a SMILES comes first, the peptide text is derived from it. The star is where a group is joined. Bz = O=C(c1ccccc1)*

assay: qHTS Assay for Epigenetic Modulators; settings: mouse C127i GFP locus derepression, cytometry, 30 h; series mostly up to 46.1 µM; note: % of control where 0% means no effect
Source text: NIH Molecular Libraries Screening Centers Network [MLSCN] NIH Chemical Genomics Center [NCGC] MLSCN Grant: 1 X01 MH079860-01 Assay Provider: Elisabeth D. Martinez, University of Texas SW Medical Center NCGC Assay Overview: The Locus Derepression assay detects the derepression of a GFP reporter that is stably integrated in a region of the genome of murine c127i mammary cells that is presumably silenced. GFP transcription in this construct is controlled by a CMV promoter, which normally is strong and constitutively active. However, this line was selected for lack of constitutive expression of the GFP protein. GFP production can be induced by incubating the cells with histone deacetylase or DNA methyltransferase inhibitors. Compounds that cause derepression of the locus to express GFP are identified by enumerating GFP positive cells using a laser-scanning microplate cytometer. For further details of this screen and follow-up characterization, see R.L. Johnson, W. Huang, A. Jadhav, C.P. Austin, J. Inglese, E.D. Martinez, A Quantitative High-Throughput Screen Identifies Potential Epigenetic Modulators of Gene Expression, Analytical Biochemistry (2008) 375(2):237-48.
NCGC Assay Protocol Summary: Two hundred and fifty cells in 5 uL per well were dispensed into black, clear-bottom 1536-well plates. Twenty-three nL compound was transferred to the assay plate and cells were incubated 30 hours at 37 C. Medium was removed, cells were washed two times with PBS, and GFP-positive cells were enumerated as fluorescent objects between the sizes of 20 to 120 um width and depth using an Acumen Explorer. Keywords: NIH Roadmap, MLSCN, MLI, MLSMR, qHTS, NCGC, qHTS, HDAC, DNMT, HAT, DNA methyltransferases, histone acetyl transferases, histone deacetylases

GFP derepression (activation), inactive:
O=c1oc2c(CN3CCCCC3)c(O)ccc2c2c1CCCCC2
COc1ccc(C2N=C(N)N=C(N)N2c2ccccc2)cc1OC (stereo not drawn)
O=C(O)COc1c(Cl)cc(Cl)c2cccnc12 5.8% [at 9.22 µM]
CCn1c(SCC(=O)Nc2ccc3c(c2)OCCO3)nc2c(c1=O)SC(C)C2 (stereo not drawn)
Cn1c(=S)c2[nH]c(SCCCc3ccccc3)nc2n(C)c1=O -3.4% [at 9.22 µM]
COc1cccc(Cn2c(=O)c(-c3ccccc3)nc3cnc(OC)nc32)c1 10.8% [at 9.22 µM]
CCCC(C(=O)OCCN(CC)CC)(c1ccccc1)c1ccccc1
O=C(OCCN1CCOCC1)C1(c2ccccc2)CCCCC1
O=C(c1cc(C(F)(F)F)cc(C(F)(F)F)c1)N1CCC2(CCCN(Cc3ccncc3)C2)CC1 2.2% [at 9.22 µM]
O=C(O)CCC(=O)Nc1ccc(N2CCOCC2)cc1
COCCn1c(=O)c(-c2cc(F)cc(F)c2)nc2cnc(N3CCNCC3)nc21 -0.5% [at 9.22 µM]
CN(C)C(=O)c1ccc(-c2cncnc2Nc2ccccc2)cc1 5.7% [at 9.22 µM]
COc1ccc(NC(=O)CSc2nnc(-c3cccs3)n2Cc2ccco2)cc1OC
CCOC(=O)N1CCN(C(=O)c2n[nH]c(=O)c3ccccc23)CC1
CC(=O)Nc1ccc(S(=O)(=O)N2CCSCC2)cc1
CCOc1ccc(NS(=O)(=O)c2ccc(OCC(=O)NCCCOC)cc2)cc1
COc1ccc(C(=O)N/N=C2/C(=O)c3c(C)cc(C)cc3CC2(C)C)cc1 3.4% [at 9.22 µM]
N#Cc1cc2[nH]c(=O)c(=O)[nH]c2cc1[N+](=O)[O-]
N/C(=N\c1nc2ccccc2o1)NC(=O)C(Cc1ccccc1)N1C(=O)c2ccccc2C1=O (stereo not drawn)
CCCNS(=O)(=O)c1ccc(CCC(=O)NCc2cccnc2)cc1
Cc1nc2ccc(S(=O)(=O)NCC(=O)NCCN3CCCCC3C)cc2s1 (stereo not drawn)
N#Cc1cccc(-c2nc3cnc(N4CCNCC4)nc3n(C3CC3)c2=O)c1 -5% [at 9.22 µM]
COc1ccc(C2OC(=O)CC2C(=O)NC(C)C)cc1 (stereo not drawn)
O=C(NCC12CC3CC(C1)CC(CNC(=O)N1CCCC1)(C3)C2)N1CCCC1
C[C@]1(O)CC[C@H]2[C@H]3CC=C4N5CCN=C5CC[C@@]4(C)[C@H]3CC[C@@]21C -3.4% [at 9.22 µM]
COCCn1c(=O)c(C)nc2cnc(N(C)C)nc21 2.3% [at 9.22 µM]
CN1CCCc2cc(C#N)c(=O)[nH]c21
CCCc1[nH]nc2c1C(c1ccc(OC(=O)c3ccco3)cc1)C(C#N)=C(N)O2 (stereo not drawn)
CCCCOc1ccc(-c2nnc(-c3ccco3)o2)cc1
CC(C)NC(=O)N1CC[C@@]2(CCCN(C(=O)c3cccn3C)C2)C1 2.2% [at 9.22 µM]
O=S(=O)(NCc1ccc2c(c1)OCO2)c1cccc2nsnc12
COc1ccc(CNC(=O)c2c(C)cc(=O)oc2C)cc1OC
Cc1cccc(CC(=O)Nc2c3c(nn2-c2cccc(Cl)c2)CS(=O)C3)c1 (stereo not drawn)
Cc1nn(C)c(C)c1S(=O)(=O)N1CCc2ccccc21
Cc1nc2cnc(N3CCNCC3)nc2n(CCc2ccccc2)c1=O 8.1% [at 9.22 µM]
Clc1ccc(C(c2ccc(Cl)cc2)n2cc[n+](C[C@@H](OCc3ccc(Cl)cc3Cl)c3ccc(Cl)cc3Cl)c2)cc1
C=CCSC1=C(C#N)C(c2cc(Br)c(O)c(OC)c2)CC(=O)N1 (stereo not drawn)
CN(C)CCSS(=O)(=O)O 0.1% [at 9.22 µM]
CC(NC(=O)CSc1nc2c(cc1C#N)CN(C)CC2)c1ccccc1 (stereo not drawn)
CCNC(=O)CN(c1ccc(C)cc1)S(=O)(=O)c1ccc(SC)cc1
CC(=O)c1sc2nc(SCC(=O)N3CCCCC3)[nH]c(=O)c2c1C
Cn1cccc1C1(C(F)(F)F)NCCNC1=O (stereo not drawn)
CCOC(=O)N1CCN(C(=O)c2nn(-c3ccc(C)cc3)c(=O)c3c2c2ccccc2n3C)CC1
COc1ccccc1CNC(=O)CCCNS(=O)(=O)c1cccc2nsnc12
O=C(c1ccc(O)cc1)c1ccc(C(=O)O)c(C(=O)O)c1
CCOC(=O)CNC(=O)CSc1nnnn1-c1cc(C)ccc1C
COc1ccc(S(=O)(=O)Nc2c(C)n(C)n(-c3ccccc3)c2=O)cc1
COc1ccc(C(C(O)C(=O)c2c[nH]c3ccccc23)N2CCN(c3ccccc3)CC2)cc1 (stereo not drawn)
Cn1c(=O)[nH]c(=O)c2c1nc(N(CCO)Cc1ccccc1)n2Cc1ccccc1Cl
Cn1c(=O)cc(SCC(=O)N2CCN(C(=O)c3ccco3)CC2)c2ccccc21
COc1ccc(OC)c(CNC(=O)C2CCCN(c3nc4ccccc4o3)C2)c1 (stereo not drawn)
Cn1cc(-c2nc3cnc(N4CCNCC4)nc3n(CCC#N)c2=O)c2ccccc21 7.6% [at 9.22 µM]
CCOCCc1c(O)nc(SCC(=O)NCc2ccco2)[nH]c1=O
N#CC(C(N)=O)=C1CCC2(CC1)OCCCCO2
COC(=O)c1ccc(C2NC(=O)NC(C)=C2C(=O)N(C)C)cc1 (stereo not drawn)
CCn1c2c(c3ccc(OC)cc31)CCCC2=O
COc1ccc(S(=O)(=O)NC(CC(=O)NCc2ccccc2OC)c2ccco2)cc1 (stereo not drawn)
O=C(NC(Cc1ccccc1)C(=O)N1CCCC1C(=O)O)c1ccccc1 (stereo not drawn) (Bz-Phe-Pro-OH; configuration not given here)
Cc1nc2cnc(Oc3cccc(Cl)c3)nc2n(C2CC2)c1=O -2.7% [at 9.22 µM]
C[C@H]1O[C@@H](CC(=O)O)Cc2c1c(O)c1c(O)cc(-c3cc(=O)c4c(=O)c5c(c(=O)c=4c3=O)C[C@H](CC(=O)O)O[C@@H]5C)c(O)c1c2O 10.3% [at 9.22 µM]
CNc1cc(-c2c(C)noc2C)ncn1 0% [at 9.22 µM]
O=C(c1c(Cl)nc2sccn12)N1CCCc2ccccc21
Cc1ccc2[nH]c(=O)c(-c3nc4c(C)cccn4c3NCc3ccco3)cc2c1
COc1ccc(CNc2ncncc2-c2ccccc2C)c(OC)c1 0% [at 9.22 µM]
CCOC(=O)c1[nH]c2ccccc2c1N=C(C)N(CC)CC
Fc1ccc(Cn2nnnc2C(c2cccs2)N2CCCCCC2)cc1 (stereo not drawn)
COc1ccc2[nH]c(=O)c(CN(CC3CCCO3)C(=O)Nc3ccccc3)cc2c1 (stereo not drawn)
COc1ccc2[nH]cc(CCNc3ncnc4ccc(-c5ccccc5CN(C)C)cc34)c2c1 -5.2% [at 9.22 µM]
